These results are taken from PubChem BioAssay (NCI).

This is part of a sample that, as a whole, favours compounds with a hit. Of some 83,000 tested, about 20% had one in any assay.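 96-well plates, one dose, 48 hours. Percent growth reported; active if below 10.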 Values without a mark were called inactive. Calls of active or inactive are those of the source.

In one assay the test system is A549/ATCC NSCLC. In words: NCI-60 one-dose screen, 48 h (100 = growth as untreated, 0 = no growth, -100 = all killed). The following applies: 10 µM unless noted.
For `NNC(=S)N1N=C(c2cc3ccccc3o2)CC1c1c[nH]c2ccccc12` (stereo unspecified), the growth was 48.4%.
Same read-out and setting: as for `O=C(/C=C1\C(=O)N(Cc2ccccc2)c2ccccc21)c1ccc(OCCN2CCCCC2)cc1`, the figure is 83%.
On the same count and under the same terms, as for `COc1ccc(CN2C(=O)/C(=C\C(=O)c3ccc(OCCN4CCCC4)cc3)c3ccccc32)cc1`, the figure is 97.2%.
On to `C[C@@H](c1ccc2c(c1)[nH]c1ccc(Cl)cc12)c1nc2ccccc2[nH]1`, for which the growth is 104%.
With `c1ccc(-c2cn3ccnc3c(-c3ccc4ncn(C5CCCCC5)c4c3)n2)cc1`, the growth is 66.7%.
Same read-out and setting: as for `C[C@@H](c1ccc2c(c1)[nH]c1ccc(Cl)cc12)c1nc2ccc(Cl)cc2[nH]1`, the figure is 88.3%; as for `COc1cc(CNC(=O)CCCC/C=C/C(C)C)ccc1OCc1nnc(Nc2ccccc2F)o1`, 105%; as for `Cc1c(CN(C)C)cc(C(C)C)cc1C(C)C`, 101%.
On the same count and under the same terms, as for `O=S(=O)(O)c1ccc2c(c1)Sc1cc(S(=O)(=O)O)ccc1O2`, the figure is 99.5%; as for `COc1ccc(Cn2cc3c(c2-c2ccccc2)CCc2cnoc2-3)cc1N`, 29.4%; as for `COc1ccc(/C=C(/C(=O)N2CCN(c3ccc(C)cc3)CC2)c2cc(OC)c(OC)c(OC)c2)cc1N`, 23.1%.
On the same count and under the same terms, in the case of `C=CCN(C)C` it was 100%.
With `CCNc1nnc(COc2ccc(CNC(=O)CCCC/C=C/C(C)C)cc2OC)o1`, the growth was 97%.
The same measure, in the same setting: as for `COc1ccc2oc(=O)cc(CN3C(=O)S/C(=C\c4ccc(Cl)cc4)C3=O)c2c1`, the figure is 97.9%; as for `CC(C)OC(=O)Nn1cnc2ccccc21`, 117%; as for `COc1ccc(Cn2cc3c(c2-c2ccc(OC)cc2)CCc2cnoc2-3)cc1`, 22%.
Consider `COc1cc(Cn2ccc3c2-c2oncc2CC3)cc(OC)c1`, for which the growth was 36%.
Still for that read-out and setting: as for `COc1cccc(Cn2cc3c(c2)-c2oncc2CC3)c1`, the figure is 28.3%; as for `COc1ccc(C2=C/C(=C\c3ccc(Cl)cc3)C(=O)NN2C(=S)NN)cc1`, 101%.
Turning to `COc1ccc(Cn2cc3c(c2)-c2oncc2CC3)cc1OC`, the growth was 25.9%.
For the compound `COc1ccccc1Nc1nnc(COc2ccc(CNC(=O)CCCC/C=C/C(C)C)cc2OC)o1`, the growth is 99.3%.
Turning to `N=c1c2c(=O)n3c(nc2nc2sc4ccc(Cl)cc4n12)-c1ccccc1Sc1ccccc1-3`, the growth was 22.4%.
On to `CCCC(=O)NNc1[nH]c(-c2cc(OC)c(OC)c(OC)c2)cc1C(=O)OCC`, for which the growth is 115%.
Same read-out and setting: as for `COc1ccc(Cn2cc3c(c2-c2ccc(O)cc2)CCc2cnoc2-3)cc1`, the figure is 32.3%; as for `COc1ccc(OC)c(Cn2cc3c(c2-c2ccccc2)CCc2cnoc2-3)c1`, 50.8%; as for `CCCCCCCCCCCCCCCCCC1=NCCN1CS(=O)(=O)O`, -8.05% (active).

Another assay deals with 786-0 renal. Described as above. The settings on record: 10 µM unless noted.
Take `COc1ccc(/C=C(/C(=O)N2CCCCC2)c2cc(OC)c(OC)c(OC)c2)cc1`: the growth was 23.5%.
Consider `COc1ccc(OC)c(Cn2cc3c(c2)-c2oncc2CC3)c1`, for which the growth is 46%.
Same read-out and setting: as for `COc1ccc(CN2C(=O)/C(=C\C(=O)c3ccc(OCCN4CCCCC4)cc3)c3ccccc32)cc1`, the figure is 37.4%; as for `COc1ccc(/C=C2\SC(=O)N(Cc3cc(=O)oc4ccc(OC)cc34)C2=O)cc1`, 83.9%; as for `O=c1oc2ccc3ccccc3c2cc1-c1ccnc2[nH]c(=S)[nH]c(=O)c12`, 97.5%.
On the same count and under the same terms, in the case of `O=C(O)c1occ(Cl)c1Cl` it was 111%; in that of `COc1ccc(Cn2cc3c(c2-c2ccccc2)CCc2cnoc2-3)cc1OC`, 39.7%.
On to `CCCCN(CCCC)CC(O)CN(CC)CC` (stereo unspecified), for which the growth was 104%.
Take `O=C(/C=C/c1c[nH]c2ccccc12)c1cc2ccccc2o1`: the growth is 86.6%.
Consider `COc1ccc2sc(-n3nc4nc5n(c(=O)c4c3N)-c3ccccc3Sc3ccccc3-5)nc2c1`, for which the growth is 91.2%.
The same measure, in the same setting: in the case of `CCOC(=O)NNc1[nH]c(-c2ccc(OC)cc2)cc1C#N` it was 94.8%; in that of `COc1ccc(-c2cn3ccnc3c(-c3ccc4ncn(C5CCCCC5)c4c3)n2)cc1`, 16.8%; in that of `CCOC(=O)C1=NN(c2ccccc2)C2=NC(=O)/C(=C\c3cn(-c4ccccc4)nc3-c3cc4ccccc4o3)C(=O)N12`, 99.9%.
Turning to `O=C(/C=C1\C(=O)N(Cc2ccc([N+](=O)[O-])cc2)c2ccccc21)c1ccc(OCCN2CCCCC2)cc1`, the growth is -88.1% (active).
Same read-out and setting: in the case of `NNC(=S)N1N=C(c2cc3ccccc3o2)CC1c1c[nH]c2ccccc12` (stereo unspecified) it was 22%; in that of `O=C(/C=C1\C(=O)N(Cc2ccccc2)c2ccccc21)c1ccc(OCCN2CCCCC2)cc1`, -74.3% (active).
`COc1ccc(CN2C(=O)/C(=C\C(=O)c3ccc(OCCN4CCCC4)cc3)c3ccccc32)cc1`: the growth was 85.7%.
`C[C@@H](c1ccc2c(c1)[nH]c1ccc(Cl)cc12)c1nc2ccccc2[nH]1`: the growth was 103%.
Still for that read-out and setting: in the case of `c1ccc(-c2cn3ccnc3c(-c3ccc4ncn(C5CCCCC5)c4c3)n2)cc1` it was 63.2%; in that of `C[C@@H](c1ccc2c(c1)[nH]c1ccc(Cl)cc12)c1nc2ccc(Cl)cc2[nH]1`, 75.9%.
On the same count and under the same terms, in the case of `COc1cc(CNC(=O)CCCC/C=C/C(C)C)ccc1OCc1nnc(Nc2ccccc2F)o1` it was 12%; in that of `Cc1c(CN(C)C)cc(C(C)C)cc1C(C)C`, 103%.
Same read-out and setting: in the case of `O=S(=O)(O)c1ccc2c(c1)Sc1cc(S(=O)(=O)O)ccc1O2` it was 108%; in that of `COc1ccc(Cn2cc3c(c2-c2ccccc2)CCc2cnoc2-3)cc1N`, 38.8%; in that of `COc1ccc(/C=C(/C(=O)N2CCN(c3ccc(C)cc3)CC2)c2cc(OC)c(OC)c(OC)c2)cc1N`, 18.5%.
Turning to `C=CCN(C)C`, the growth was 106%.
On the same count and under the same terms, in the case of `CCNc1nnc(COc2ccc(CNC(=O)CCCC/C=C/C(C)C)cc2OC)o1` it was 95.5%; in that of `COc1ccc2oc(=O)cc(CN3C(=O)S/C(=C\c4ccc(Cl)cc4)C3=O)c2c1`, 93.1%; in that of `CC(C)OC(=O)Nn1cnc2ccccc21`, 96.7%.
Same read-out and setting: in the case of `COc1ccc(Cn2cc3c(c2-c2ccc(OC)cc2)CCc2cnoc2-3)cc1` it was 30.3%; in that of `COc1cc(Cn2ccc3c2-c2oncc2CC3)cc(OC)c1`, 50.9%; in that of `COc1cccc(Cn2cc3c(c2)-c2oncc2CC3)c1`, 30.2%.
On the same count and under the same terms, in the case of `COc1ccc(C2=C/C(=C\c3ccc(Cl)cc3)C(=O)NN2C(=S)NN)cc1` it was 104%; in that of `COc1ccc(Cn2cc3c(c2)-c2oncc2CC3)cc1OC`, 22%; in that of `COc1ccccc1Nc1nnc(COc2ccc(CNC(=O)CCCC/C=C/C(C)C)cc2OC)o1`, 96.2%.
For `N=c1c2c(=O)n3c(nc2nc2sc4ccc(Cl)cc4n12)-c1ccccc1Sc1ccccc1-3`, the growth is 24.6%.
For `CCCC(=O)NNc1[nH]c(-c2cc(OC)c(OC)c(OC)c2)cc1C(=O)OCC`, the growth was 92.5%.
Same read-out and setting: as for `COc1ccc(Cn2cc3c(c2-c2ccc(O)cc2)CCc2cnoc2-3)cc1`, the figure is 28.9%.
Same read-out and setting: in the case of `COc1ccc(OC)c(Cn2cc3c(c2-c2ccccc2)CCc2cnoc2-3)c1` it was 66.6%.
Same read-out and setting: in the case of `CCCCCCCCCCCCCCCCCC1=NCCN1CS(=O)(=O)O` it was 74.5%.
